{"source": "PubChem BioAssay (NCATS)", "note": "Results filed as inconclusive are left out. Values without a mark were called inactive. Calls follow the shape of the dose curve; as a rule, active = well fitted inhibition curve with a large enough effect; inconclusive = small, poorly fitted or top-dose-only effect; inactive = flat fitted curve, though single readings scatter."}
{"tested_on": "CP185", "experiment": "qHTS profiling for inhibitors of Plasmodium falciparum proliferation (AID 504749);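 also: 0% = DMSO vehicle and full inhibition = artemisinin control; nearly all actives have a fitted effect of over 60% in size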", "conditions": "P. falciparum in erythrocytes, SYBR Green DNA, 72 h; series mostly up to 28.7 µM; activity, negative = inhibition: at the top concentration", "in_short": "(§1)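 Infected RBCs, 0.3% parasitemia/2.5% Hct final; cpd 72 h, 37 C, 5% CO2; lysis buffer with saponin/triton/SYBR Green I, o/n RT dark; FI 485/535; norm. to artemisinin (0.29 uM) and DMSO.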"}
{"smiles": "O=C(O)Cc1ccc(CCNS(=O)(=O)c2ccc(Cl)cc2)cc1", "activity, negative = inhibition": "6.43%"}
{"smiles": "NS(=O)(=O)c1ccc(NC(=O)CCC(=O)O)cc1", "activity, negative = inhibition": "6.16%"}
{"smiles": "C=CCSCC1Nc2cc(Cl)c(S(N)(=O)=O)cc2S(=O)(=O)N1", "note": "(stereo not given)", "activity, negative = inhibition": "2.18%"}
{"smiles": "Cc1cccc(C)c1NC(=O)CC12CCCN1CCC2", "activity, negative = inhibition": "1.4%"}
{"smiles": "CC(=O)Nc1cccc(O)c1", "activity, negative = inhibition": "0.271%"}
{"smiles": "CNCc1ccccc1", "activity, negative = inhibition": "4.93%"}
{"smiles": "COc1ccc(C(=O)NCc2ccc(OCCN(C)C)cc2)cc1OC", "activity, negative = inhibition": "12.8%"}
{"smiles": "C=CCNC(N)=S", "activity, negative = inhibition": "0.951%"}
{"smiles": "NS(=O)(=O)c1cc(-c2nn[nH]n2)c(NCc2cccs2)cc1Cl", "activity, negative = inhibition": "12.1%"}
{"smiles": "CCOc1ccc(C(=O)OCCN(CC)CC)cc1", "activity, negative = inhibition": "2.77%"}
{"smiles": "Cc1c(N(C)C)c(=O)n(-c2ccccc2)n1C", "activity, negative = inhibition": "7.73%"}
{"smiles": "CCc1cccc(CC)c1NC(=O)CN(CC(=O)O)CC(=O)O", "activity, negative = inhibition": "12.8% [at 12.8 µM]"}
{"smiles": "COC(=O)c1cccnc1", "activity, negative = inhibition": "-0.67%"}
{"smiles": "Cc1ccc(S(=O)(=O)NC(=O)NC2CCCCCCC2)cc1", "activity, negative = inhibition": "-4.74%"}
{"smiles": "CCCCCCCCCCCCCCCCC(C(=O)O)C(O)(CC(=O)O)C(=O)O", "note": "(stereo not given)", "activity, negative = inhibition": "3.66%"}
{"smiles": "Cn1c(=O)c2c(ncn2CCO)n(C)c1=O", "activity, negative = inhibition": "10%"}
{"smiles": "CCCC(O)C(CC)CO", "note": "(stereo not given)", "activity, negative = inhibition": "9.04%"}
{"smiles": "CCCCCC(N)=O", "activity, negative = inhibition": "6.61%"}
{"smiles": "O=C(O)c1ccc[n+]([O-])c1", "activity, negative = inhibition": "14.9%"}
{"smiles": "CC(CSC(=O)c1ccccc1)C(=O)N1C[C@@H](Sc2ccccc2)C[C@H]1C(=O)O", "note": "(stereo not given in full)", "activity, negative = inhibition": "5.83%"}
{"smiles": "CCOc1cc(NC(C)=O)ccc1C(=O)OC", "activity, negative = inhibition": "8.15%"}
{"smiles": "C[C@@H](N)C(=O)O", "activity, negative = inhibition": "20.7%"}
{"smiles": "NS(=O)(=O)c1cc2c(cc1C(F)(F)F)NCNS2(=O)=O", "activity, negative = inhibition": "6.62% [at 12.8 µM]"}
{"smiles": "NC(=O)NS(=O)(=O)c1ccc(N)cc1", "activity, negative = inhibition": "4.42%"}
{"smiles": "O=C(O)c1ccccc1C(=O)Nc1ccc(S(=O)(=O)Nc2nccs2)cc1", "activity, negative = inhibition": "8.66%"}
{"smiles": "CC(=O)NS(=O)(=O)c1ccc(N)cc1", "activity, negative = inhibition": "1.24%"}
{"smiles": "O=C(O)Cn1c(C(=O)Nc2nc(-c3ccccc3Cl)cs2)cc2ccccc21", "activity, negative = inhibition": "1.09%"}
{"smiles": "CC(O)CCCCn1c(=O)c2c(ncn2C)n(C)c1=O", "note": "(stereo not given)", "activity, negative = inhibition": "3.31%"}
{"smiles": "CCCCCCCCCCCCCCCCN", "activity, negative = inhibition": "12.7%"}
{"smiles": "CN1CCCN=C1COC(=O)C(O)(c1ccccc1)C1CCCCC1", "note": "(stereo not given)", "activity, negative = inhibition": "4.66%"}
{"smiles": "NS(=O)(=O)c1ccc(C(=O)O)cc1", "activity, negative = inhibition": "11.6%"}
{"smiles": "Cn1c([N+](=O)[O-])cnc1COC(N)=O", "activity, negative = inhibition": "5.47%"}
{"smiles": "O=C(O)c1ccccc1OP(=O)(O)O", "activity, negative = inhibition": "12.5%"}
{"smiles": "c1ccc2[nH]ccc2c1", "activity, negative = inhibition": "12.4%"}
{"smiles": "O=C(OOC(=O)c1ccccc1)c1ccccc1", "activity, negative = inhibition": "3.23%"}
{"tested_on": "CP191", "experiment": "qHTS profiling for inhibitors of Plasmodium falciparum proliferation (AID 504749);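 also: 0% = DMSO vehicle and full inhibition = artemisinin control; nearly all actives have a fitted effect of over 60% in size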", "conditions": "P. falciparum in erythrocytes, SYBR Green DNA, 72 h; series mostly up to 28.7 µM; activity, negative = inhibition: at the top concentration", "in_short": "as §1"}
{"smiles": "O=C(O)Cc1ccc(CCNS(=O)(=O)c2ccc(Cl)cc2)cc1", "activity, negative = inhibition": "3.84%"}
{"smiles": "NS(=O)(=O)c1ccc(NC(=O)CCC(=O)O)cc1", "activity, negative = inhibition": "11.4%"}
{"smiles": "C=CCSCC1Nc2cc(Cl)c(S(N)(=O)=O)cc2S(=O)(=O)N1", "note": "(stereo not given)", "activity, negative = inhibition": "5.19%"}
{"smiles": "Cc1cccc(C)c1NC(=O)CC12CCCN1CCC2", "activity, negative = inhibition": "3.85%"}
{"smiles": "CC(=O)Nc1cccc(O)c1", "activity, negative = inhibition": "5.13%"}
{"smiles": "CNCc1ccccc1", "activity, negative = inhibition": "-7.79%"}
{"smiles": "COc1ccc(C(=O)NCc2ccc(OCCN(C)C)cc2)cc1OC", "activity, negative = inhibition": "3.21%"}
{"smiles": "C=CCNC(N)=S", "activity, negative = inhibition": "-10.4%"}
{"smiles": "NS(=O)(=O)c1cc(-c2nn[nH]n2)c(NCc2cccs2)cc1Cl", "activity, negative = inhibition": "0.3%"}
{"smiles": "CCOc1ccc(C(=O)OCCN(CC)CC)cc1", "activity, negative = inhibition": "5%"}
{"smiles": "Cc1c(N(C)C)c(=O)n(-c2ccccc2)n1C", "activity, negative = inhibition": "5.6%"}
{"smiles": "CCc1cccc(CC)c1NC(=O)CN(CC(=O)O)CC(=O)O", "activity, negative = inhibition": "4.23% [at 12.8 µM]"}
{"smiles": "COC(=O)c1cccnc1", "activity, negative = inhibition": "-1.26%"}
{"smiles": "Cc1ccc(S(=O)(=O)NC(=O)NC2CCCCCCC2)cc1", "activity, negative = inhibition": "3.14%"}
{"smiles": "CCCCCCCCCCCCCCCCC(C(=O)O)C(O)(CC(=O)O)C(=O)O", "note": "(stereo not given)", "activity, negative = inhibition": "5.61%"}
{"smiles": "Cn1c(=O)c2c(ncn2CCO)n(C)c1=O", "activity, negative = inhibition": "16.7%"}
{"smiles": "CCCC(O)C(CC)CO", "note": "(stereo not given)", "activity, negative = inhibition": "0.629%"}
{"smiles": "CCCCCC(N)=O", "activity, negative = inhibition": "4.63%"}
{"smiles": "O=C(O)c1ccc[n+]([O-])c1", "activity, negative = inhibition": "6.09%"}
{"smiles": "CC(CSC(=O)c1ccccc1)C(=O)N1C[C@@H](Sc2ccccc2)C[C@H]1C(=O)O", "note": "(stereo not given in full)", "activity, negative = inhibition": "12.2%"}
{"smiles": "CCOc1cc(NC(C)=O)ccc1C(=O)OC", "activity, negative = inhibition": "2.67%"}
{"smiles": "C[C@@H](N)C(=O)O", "activity, negative = inhibition": "6.92%"}
{"smiles": "NS(=O)(=O)c1cc2c(cc1C(F)(F)F)NCNS2(=O)=O", "activity, negative = inhibition": "-2.26% [at 12.8 µM]"}
{"smiles": "NC(=O)NS(=O)(=O)c1ccc(N)cc1", "activity, negative = inhibition": "4.82%"}
{"smiles": "O=C(O)c1ccccc1C(=O)Nc1ccc(S(=O)(=O)Nc2nccs2)cc1", "activity, negative = inhibition": "5.63%"}
{"smiles": "CC(=O)NS(=O)(=O)c1ccc(N)cc1", "activity, negative = inhibition": "1.5%"}
{"smiles": "O=C(O)Cn1c(C(=O)Nc2nc(-c3ccccc3Cl)cs2)cc2ccccc21", "activity, negative = inhibition": "1.72%"}
{"smiles": "CC(O)CCCCn1c(=O)c2c(ncn2C)n(C)c1=O", "note": "(stereo not given)", "activity, negative = inhibition": "-2.99%"}
{"smiles": "CCCCCCCCCCCCCCCCN", "activity, negative = inhibition": "18%"}
{"smiles": "CN1CCCN=C1COC(=O)C(O)(c1ccccc1)C1CCCCC1", "note": "(stereo not given)", "activity, negative = inhibition": "8.15%"}
{"smiles": "NS(=O)(=O)c1ccc(C(=O)O)cc1", "activity, negative = inhibition": "13.6%"}
{"smiles": "Cn1c([N+](=O)[O-])cnc1COC(N)=O", "activity, negative = inhibition": "18.3%"}
{"smiles": "O=C(O)c1ccccc1OP(=O)(O)O", "activity, negative = inhibition": "9.95%"}
{"smiles": "c1ccc2[nH]ccc2c1", "activity, negative = inhibition": "5.52%"}
{"smiles": "O=C(OOC(=O)c1ccccc1)c1ccccc1", "activity, negative = inhibition": "-5.65%"}
{"tested_on": "CP192", "experiment": "qHTS profiling for inhibitors of Plasmodium falciparum proliferation (AID 504749);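 also: 0% = DMSO vehicle and full inhibition = artemisinin control; nearly all actives have a fitted effect of over 60% in size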", "conditions": "P. falciparum in erythrocytes, SYBR Green DNA, 72 h; series mostly up to 28.7 µM; activity, negative = inhibition: at the top concentration", "in_short": "as §1"}
{"smiles": "O=C(O)Cc1ccc(CCNS(=O)(=O)c2ccc(Cl)cc2)cc1", "activity, negative = inhibition": "-2.11%"}
{"smiles": "NS(=O)(=O)c1ccc(NC(=O)CCC(=O)O)cc1", "activity, negative = inhibition": "-1.53%"}
{"smiles": "C=CCSCC1Nc2cc(Cl)c(S(N)(=O)=O)cc2S(=O)(=O)N1", "note": "(stereo not given)", "activity, negative = inhibition": "4.98%"}
{"smiles": "Cc1cccc(C)c1NC(=O)CC12CCCN1CCC2", "activity, negative = inhibition": "3.22%"}
{"smiles": "CC(=O)Nc1cccc(O)c1", "activity, negative = inhibition": "4.2%"}
{"smiles": "CNCc1ccccc1", "activity, negative = inhibition": "-1.61%"}
{"smiles": "COc1ccc(C(=O)NCc2ccc(OCCN(C)C)cc2)cc1OC", "activity, negative = inhibition": "-8.63%"}
{"smiles": "C=CCNC(N)=S", "activity, negative = inhibition": "1.99%"}
{"smiles": "NS(=O)(=O)c1cc(-c2nn[nH]n2)c(NCc2cccs2)cc1Cl", "activity, negative = inhibition": "-3.32%"}
{"smiles": "CCOc1ccc(C(=O)OCCN(CC)CC)cc1", "activity, negative = inhibition": "-1.71%"}
{"smiles": "Cc1c(N(C)C)c(=O)n(-c2ccccc2)n1C", "activity, negative = inhibition": "-12.7%"}
{"smiles": "CCc1cccc(CC)c1NC(=O)CN(CC(=O)O)CC(=O)O", "activity, negative = inhibition": "1.36% [at 12.8 µM]"}
{"smiles": "COC(=O)c1cccnc1", "activity, negative = inhibition": "-14.5%"}
{"smiles": "Cc1ccc(S(=O)(=O)NC(=O)NC2CCCCCCC2)cc1", "activity, negative = inhibition": "-5.66%"}
{"smiles": "CCCCCCCCCCCCCCCCC(C(=O)O)C(O)(CC(=O)O)C(=O)O", "note": "(stereo not given)", "activity, negative = inhibition": "-2.6%"}
{"smiles": "Cn1c(=O)c2c(ncn2CCO)n(C)c1=O", "activity, negative = inhibition": "10.6%"}
{"smiles": "CCCC(O)C(CC)CO", "note": "(stereo not given)", "activity, negative = inhibition": "4.3%"}
{"smiles": "CCCCCC(N)=O", "activity, negative = inhibition": "2.35%"}
{"smiles": "O=C(O)c1ccc[n+]([O-])c1", "activity, negative = inhibition": "-9.05%"}
{"smiles": "CC(CSC(=O)c1ccccc1)C(=O)N1C[C@@H](Sc2ccccc2)C[C@H]1C(=O)O", "note": "(stereo not given in full)", "activity, negative = inhibition": "7.31%"}
{"smiles": "CCOc1cc(NC(C)=O)ccc1C(=O)OC", "activity, negative = inhibition": "0.85%"}
{"smiles": "C[C@@H](N)C(=O)O", "activity, negative = inhibition": "0.415%"}
{"smiles": "NS(=O)(=O)c1cc2c(cc1C(F)(F)F)NCNS2(=O)=O", "activity, negative = inhibition": "-8.35% [at 12.8 µM]"}
{"smiles": "NC(=O)NS(=O)(=O)c1ccc(N)cc1", "activity, negative = inhibition": "6.24%"}
{"smiles": "O=C(O)c1ccccc1C(=O)Nc1ccc(S(=O)(=O)Nc2nccs2)cc1", "activity, negative = inhibition": "2.77%"}
{"smiles": "CC(=O)NS(=O)(=O)c1ccc(N)cc1", "activity, negative = inhibition": "2.31%"}
{"smiles": "O=C(O)Cn1c(C(=O)Nc2nc(-c3ccccc3Cl)cs2)cc2ccccc21", "activity, negative = inhibition": "-3.99%"}
{"smiles": "CC(O)CCCCn1c(=O)c2c(ncn2C)n(C)c1=O", "note": "(stereo not given)", "activity, negative = inhibition": "-8.19%"}
{"smiles": "CCCCCCCCCCCCCCCCN", "activity, negative = inhibition": "-0.523%"}
{"smiles": "CN1CCCN=C1COC(=O)C(O)(c1ccccc1)C1CCCCC1", "note": "(stereo not given)", "activity, negative = inhibition": "-11.8%"}
{"smiles": "NS(=O)(=O)c1ccc(C(=O)O)cc1", "activity, negative = inhibition": "5.7%"}
{"smiles": "Cn1c([N+](=O)[O-])cnc1COC(N)=O", "activity, negative = inhibition": "5.02%"}
{"smiles": "O=C(O)c1ccccc1OP(=O)(O)O", "activity, negative = inhibition": "0.069%"}
{"smiles": "c1ccc2[nH]ccc2c1", "activity, negative = inhibition": "-10.1%"}
{"smiles": "O=C(OOC(=O)c1ccccc1)c1ccccc1", "activity, negative = inhibition": "-27.3%"}
